Source: PubChem BioAssay (The Scripps Research Institute Molecular Screening Center)
A selection: hits, their analogues and other compounds. The true share with any hit is near 1.8%.
GSTO1 inh: blocks human GSTO1 in RBBP9 counter-screen | P78417 | recombinant GSTO1, activity-based probe fluorescence polarization | hit rate 1.1% among 300,000 | AID 1974 | inhibition, % at 5.96 µM;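 active means inhibition above the campaign mean inhibition plus 3 SD, cut at about 35% in these data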;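 further: 0% = GSTO1-1 with DMSO and 100% = wells lacking GSTO1-1 enzyme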
PME-1 inh: PME-1 (human) inhibition. Q9Y570. hit rate 0.53% among 320,000. inhibition, % at 5.9 µM. AID 2130. recombinant PME-1, FP-Rh probe fluorescence polarization;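 active means inhibition above the campaign mean of all compounds plus 3 SD, cut at about 26% in these data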;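 further: competitive labeling of PME-1 active site by serine hydrolase directed probe; 0% = PME-1 with DMSO and 100% = wells lacking PME-1 enzyme; inhibitors block probe labeling so polarization falls and inhibition rises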
Fam108B counter: Fam108B inhibition, counter-screen for RBBP9 inhibitors; recombinant Fam108B, FP-Rh probe fluorescence polarization; AID 1947; inhibition, % at 9.51 µM; hit rate 0.33% among 300,000;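 active means inhibition above the screen mean inhibition plus 3 SD, computed separately per campaign, cut at about 18% in these data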;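 further: inhibitors lower polarization as less probe binds the enzyme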
LYPLA1 counter: LYPLA1 (human) inhibition in PME1 counter-screen; inhibition, % at 5.9 µM; recombinant LYPLA1, FP-Rh probe fluorescence polarization; AID 2174; hit rate 0.16% among 320,000;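 active means inhibition above the mean of all tested compounds plus 3 SD, set per campaign, cut at about 14% in these data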;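 further: inhibitors block serine hydrolase probe labeling of LYPLA1 so polarization falls; 0% = enzyme with DMSO and 100% = wells lacking LYPLA1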
LYPLA2 inh: LYPLA2 (human) inhibition in PME1 counter-screen; O95372; recombinant LYPLA2, FP-Rh probe fluorescence polarization; inhibition, % at 5.9 µM; hit rate 0.38% among 320,000;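 active means inhibition above the screen-wide mean plus 3 SD, limit set per campaign, cut at about 26% in these data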;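 further: 0% = LYPLA2 with DMSO and 100% = wells lacking LYPLA2 enzyme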
PAD4 inh: blocks human protein arginine deiminase 4; Q9UM07; recombinant PAD4, RCA probe fluorescence polarization; inhibition, % at 6.36 µM; hit rate 0.41% among 330,000;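 active means percent inhibition above a cutoff equal to the mean of all tested compounds plus 3 SD, cut at about 15% in these data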;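 further: 0% = PAD4 with RCA probe and DMSO and 100% = probe without PAD4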
Target sequence (Q9UM07 whole entry, looked up): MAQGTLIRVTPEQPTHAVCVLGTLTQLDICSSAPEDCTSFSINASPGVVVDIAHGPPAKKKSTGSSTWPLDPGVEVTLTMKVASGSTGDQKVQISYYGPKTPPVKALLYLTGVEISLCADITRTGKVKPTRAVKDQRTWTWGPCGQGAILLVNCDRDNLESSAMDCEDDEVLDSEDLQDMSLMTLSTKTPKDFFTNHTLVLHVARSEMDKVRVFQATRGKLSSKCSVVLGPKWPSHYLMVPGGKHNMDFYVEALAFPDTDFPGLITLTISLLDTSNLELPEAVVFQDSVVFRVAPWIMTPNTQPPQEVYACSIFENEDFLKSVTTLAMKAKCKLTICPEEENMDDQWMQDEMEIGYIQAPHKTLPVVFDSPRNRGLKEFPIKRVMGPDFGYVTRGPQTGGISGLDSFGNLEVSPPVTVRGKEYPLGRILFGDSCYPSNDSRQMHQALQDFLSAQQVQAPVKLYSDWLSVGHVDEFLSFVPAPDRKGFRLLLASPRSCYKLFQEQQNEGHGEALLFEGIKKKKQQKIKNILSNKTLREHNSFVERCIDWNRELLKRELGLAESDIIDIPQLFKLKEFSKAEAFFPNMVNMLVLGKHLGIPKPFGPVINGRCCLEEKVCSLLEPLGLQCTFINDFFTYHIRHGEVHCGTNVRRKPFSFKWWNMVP
Starred values were filed as active, the others as inactive; · = no result shown.

SMILES	GSTO1 inh	PME-1 inh	Fam108B counter	LYPLA1 counter	LYPLA2 inh	PAD4 inh
CC(=O)Nc1ccc(NC(=O)C(C)OC(=O)c2cccc(S(=O)(=O)N3CCCCCC3)c2)cc1 (configuration not stated)	-11	-4	-5	-2	-4	-1
Cc1c(C)n2c(SCC(=O)N3CCN(c4ccccc4)CC3)nnc2[nH]c1=O	6	1	-1	1	4	2
O=C(Nc1nc(-c2ccccn2)cs1)c1ccc(Cl)s1	44*	-8	-12	-4	3	-1
COc1ccc(-c2nc(NC(=O)c3[nH]c(C)c(C(C)=O)c3C)sc2C)cc1	-36	47*	16	-7	-2	1
CN(C(=O)c1ccc(NC(=O)Cc2ccc(NC(=O)C3CCN(C(=O)C4CCCCC4)CC3)cc2)cc1)C1CC1	·	1	·	3	8	-1
N#Cc1c(-c2ccccc2)nc(SCC(=O)Nc2nnc(C(F)(F)F)s2)[nH]c1=O	67*	-8	3	1	2	-5
Cc1ccc(S(=O)(=O)Nc2ccc(S(=O)(=O)NCC3CCCO3)cc2)cc1 (configuration not stated)	8	-5	-5	-3	3	-3
CC(=O)N1N=C(c2cccc([N+](=O)[O-])c2)OC1c1ccc(Br)cc1 (configuration not stated)	-6	1	0	3	5	1
COc1cccc(/C=N/Nc2nc3ccccc3n3cnnc23)c1O	0	29*	11	-3	-3	-10
COc1ccccc1N1CCN(C(=O)c2ccc(N(C)S(=O)(=O)c3ccccc3)cc2)CC1	3	5	2	1	4	0
COc1cc(NC(=O)COC(=O)CCc2cc(OC)c(OC)c(OC)c2)cc(OC)c1	0	0	0	1	-5	-1
CN(C)CCN(C(=O)c1cccc2ccccc12)c1nc2cc3c(cc2s1)OCO3	-12	4	-5	-3	1	3
Cc1ccc(C)c(NC(=O)COC(=O)c2cc3ccccc3oc2=O)c1	·	27*	·	1	1	-1
CC(=O)c1c(C)[nH]c(=S)c(C#N)c1-c1ccc(Cl)cc1	3	3	0	1	-3	-6
O=C(COC(=O)c1ccc(S(=O)(=O)NCc2ccco2)cc1)Nc1ccc(Cl)cn1	-4	-10	-13	-6	-13	-5
COc1ccc(/C=N/Nc2nc3ccccc3o2)cc1O	-4	48*	1	-3	-8	2
CCOC(=O)CCc1c(C)nc(SCCCn2c(=O)[nH]c3ccccc32)c(C#N)c1C	1	26*	-4	2	7	-5
N#CC(C#N)=NNc1ccc(S(=O)(=O)N2CCCCC2)cc1	21	28*	3	-9	-2	-6
COc1ccccc1/C=C/C=N/n1c(-c2cc(-c3ccccc3)n[nH]2)n[nH]c1=S	-11	27*	2	-9	0	5
Cc1ccc(C(=O)CSc2nnc(CNc3nc(-c4ccccc4)cs3)n2C)cc1	37*	0	3	1	9	2
COc1ccc(N=CC2=C(Nc3ccc(OC)cc3)c3c(C)nn(-c4ccccn4)c3CC2)cc1	84*	57*	47*	50*	49*	81*
CC(=O)Oc1ccc(C(=O)OCC(=O)c2c(N)n(C)c(=O)n(C)c2=O)cc1OC(C)=O	35*	-2	-3	0	3	4
CCc1nnc(NC(=O)CCC(=O)N2CCN(c3cc(Cl)ccc3C)CC2)s1	1	7	0	-2	2	0
Cc1cccc(NC(=O)CN2C(=O)S/C(=C\c3ccc(O)c([N+](=O)[O-])c3)C2=O)c1	-13	33*	16	1	81*	-3
CCOCCCNC(=S)N1C2CCC1CC(NC(=O)NC1CCCCC1)C2 (configuration not stated)	6	-1	3	-5	-1	-5
SMILES	GSTO1 inh	PME-1 inh	Fam108B counter	LYPLA1 counter	LYPLA2 inh	PAD4 inh
COc1cc(O)c2c(c1)OC(c1ccc(O)cc1)CC2=O (configuration not stated)	4	12	0	1	9	0
CCOc1cc(C)c(S(=O)(=O)NC2CC(C)(C)NC(C)(C)C2)cc1C	37*	-4	2	-5	-2	-3
Cc1[nH]nc2c1C(c1ccc(F)cc1)C1=C(CC(C)(C)CC1=O)N2 (configuration not stated)	3	-6	0	-1	0	-6
COc1ccccc1C(C)NS(=O)(=O)c1cccs1 (configuration not stated)	-3	-3	0	2	4	97*
Cc1ccc(C(=O)CSC2=C(C#N)C(c3ccco3)C3=C(CCCC3=O)N2)cc1 (configuration not stated)	-4	32*	-2	-1	2	-1
CC1(OC(=O)CCc2ccccc2)C(=O)C=C2C=C(c3ccc(C#N)cc3)N(c3ccccc3)C=C2C1=O (configuration not stated)	21	-4	3	0	-5	-11
Cc1ccc(CCC(=O)Nc2ccc(CC(=O)O)cc2)o1	11	-4	0	1	7	2
Cc1ccc(C)n1-c1nnc(N2CCC(C(=O)NCCCN3CCN(C)CC3)CC2)s1	2	-6	2	0	-5	-1
CCOC(=O)N1CCN(C(=O)C(NC(=O)c2ccc(C(C)(C)C)cc2)C(C)C)CC1 (configuration not stated)	·	-3	·	2	2	-2
Cc1ccc(C(=O)c2coc3c2C(=O)C(=O)c2ccccc2-3)cc1	20	2	-3	-2	-8	3
Cc1ccc(NC(=O)CN2C(=O)S/C(=C\c3cccn3-c3cccc(C(=O)O)c3)C2=O)c(C)c1	-11	-2	-33	-5	30*	-5
COc1cccc(-c2nnc(SC(C(=O)c3c[nH]c4ccccc34)c3ccccc3)n2C)c1 (configuration not stated)	4	56*	-3	-10	-20	3
COc1ccc(Nc2ccc(OC)cc2)cc1	36*	4	6	0	0	1
CC1=Nc2ccccc2/C1=C/c1sc(=N)n(-c2nccs2)c1O	10	39*	13	4	0	-7
CC(=O)Nc1cc(OC(C)=O)c2nonc2c1OC(C)=O	89*	63*	76*	81*	95*	83*
CC(C)N1CC(COc2ccc(Cl)cc2Cl)OC1=O (configuration not stated)	3	3	0	-4	0	-3
O=S(=O)(c1cccc(C(F)(F)F)c1)N1CCN(S(=O)(=O)c2ccc3c(c2)OCCO3)CC1	·	·	·	·	·	0
CC1=C(CC(=O)c2ccccc2)C(=O)c2ccccc2C1=O	51*	7	4	1	7	4
O=C(COC(=O)c1ccc([N+](=O)[O-])s1)NCc1ccccc1	42*	9	10	4	16	-1
CC(=O)c1ccccc1OCC(O)CN1CCN(CCN2C(=O)c3cccc4cccc(c34)C2=O)CC1 (configuration not stated)	8	0	3	4	39*	0
Cc1cc(C(=O)CSc2nc(N)cc(=O)[nH]2)c(C)n1CCc1ccc(F)cc1	-1	0	-5	-8	-6	32*
O=C(COc1ccc(C(=O)c2ccccc2)cc1)NCC(=O)Nc1ccccc1Br	2	-3	-1	2	1	-2
Cc1ccc(N=Cc2ccc(N(C)C)cc2)cc1	6	-4	-3	3	6	-1
CCOC(=O)C1=C(C)N=C2SC(C(=O)OC)=CC(=O)N2C1c1ccc(OC)cc1 (configuration not stated)	5	-3	0	2	7	2
